PubChem BioAssay (NCATS)
Inconclusive results are not listed. Where a call stands in place of a potency, no number is given. Unmarked numbers belong to inactive results. Calls of active or inactive are those of the source. Calls come from the whole dose curve; as a rule, active = well fitted curve in the direction sought with a large enough effect; inconclusive = small, poorly fitted or top-dose-only effect, or another doubt; inactive = no such curve, though single readings can be large; an effect the other way counts as inactive or inconclusive.

Experiments:
[1] = Quantitative highthroughput screen to assess conditional lethalithy of NOMO1 cells grown in RPMI1640 with untreated serum (RPMI+s) (AID 1963876); note: nearly all actives have a fitted effect of over 35% in size; note: potency is the fitted concentration of half-maximal effect
Method in brief: (§1)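 Each medium arm—HPLM with 10% dialyzed FBS, or RPMI1640 with 5 mM glucose and 10% untreated or dialyzed FBS—was screened against an 11-point, 3-fold compound titration for 48 h at 37 °C, with CellTiter-Glo luminescence as endpoint.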

[2] = Quantitative highthroughput screen to assess conditional lethalithy of NOMO1 cells grown in Human Plasma-Like Medium with dialyzed fetal bovine serum (HPLM+ds) (AID 1963878); note: nearly all actives have a fitted effect of over 35% in size; note: potency is the fitted concentration of half-maximal effect
Method in brief: as §1

[3] = Quantitative highthroughput screen to assess conditional lethalithy of P12 Ichikawa cells grown in Human Plasma-Like Medium with dialyzed fetal bovine serum (HPLM+ds) (AID 1963879); settings: Potency: viability; note: nearly all actives have a fitted effect of over 35% in size; note: potency is the fitted concentration of half-maximal effect; for viability: series mostly up to about 46 µM
Method in brief: as §1

[4] = Quantitative highthroughput screen to assess conditional lethalithy of P12 Ichikawa cells grown in RPMI1640 with dialyzed fetal bovine serum (RPMI+ds) (AID 1963880); settings: Potency: P12-Ichikawa viability; note: nearly all actives have a fitted effect of over 35% in size; note: potency is the fitted concentration of half-maximal effect
Method in brief: as §1

[5] = Quantitative highthroughput screen to assess conditional lethalithy of P12 Ichikawa cells grown in RPMI1640 with untreated serum (RPMI+s) (AID 1963881); settings: Potency: viability; note: nearly all actives have a fitted effect of over 35% in size; note: potency is the fitted concentration of half-maximal effect; for viability: series mostly up to about 46 µM
Method in brief: as §1

[6] = Quantitative highthroughput screen to assess conditional lethalithy of SEM cells grown in RPMI1640 with unreated serum (RPMI+s) (AID 1963883); note: nearly all actives have a fitted effect of over 35% in size; note: potency is the fitted concentration of half-maximal effect
Method in brief: as §1

[7] = Cellular viability qHTS for adrenocortical cancer (ACC) cell line NCI-H295R (AID 1963990); note: nearly all actives have a fitted effect of over 60% in size
Method in brief: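 CellTiter-Glo ATP luminescence, read 48 h after compound addition, measured viability of NCI-H295R adrenocortical cells grown serum-free with ITS. Final concentrations spanned up to 46 uM. Data normalized to DMSO and doxorubicin, fitted for IC50 and maximal response.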

[8] = Quantitative highthroughput screen to assess conditional lethalithy of SEM cells grown in Human Plasma-Like Medium with dialyzed fetal bovine serum (HPLM+ds) (AID 1963882); note: nearly all actives have a fitted effect of over 35% in size; note: potency is the fitted concentration of half-maximal effect; for viability: series mostly up to about 46 µM
Method in brief: as §1

[9] = Quantitative highthroughput screen to assess conditional lethalithy of SEM cells grown in RPMI1640 with dialyzed fetal bovine serum (RPMI+ds) (AID 1963884); note: nearly all actives have a fitted effect of over 35% in size; note: potency is the fitted concentration of half-maximal effect; for viability: series mostly up to about 46 µM
Method in brief: as §1

[10] = Cellular viability qHTS for adrenocortical cancer (ACC) cell line SW-13 (AID 1963989); settings: SW-13 ACC cells viability, CellTiter-Glo, 48 h; activity (max response): active compounds read low;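 note: cells grown in serum-free medium with ITS supplement; nearly all actives have a fitted effect of over 65% in size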
Method in brief: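 Viability was read as CellTiter-Glo luminescence after 48 h compound treatment (up to 46 uM final) of SW-13 cells grown serum-free; titration curves were fit with a four-parameter logistic model to give IC50 and efficacy.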

Q: For `c1ccc(-c2nn3c(c2-c2ccnc4cc(OCCN5CCOCC5)ccc24)CCC3)nc1`, which Potency [1] is on record?
A: The Potency was “inactive”.

Q: And the Potency [2]?
A: The Potency was 18.7 µM (active).

Q: What about the Potency [3] of the same molecule?
A: The Potency was “inactive”.

Q: What about the Potency [4] of the same molecule?
A: The Potency was “inactive”.

Q: And the Potency [5]?
A: Its Potency is “inactive”.

Q: What about the Potency [6] of the same molecule?
A: The Potency was “inactive”.

Q: And the Potency [7]?
A: The Potency was “inactive”.

Q: For `CC(=O)O[C@H]1C[C@@H]2CC[C@H]3[C@H]4C[C@H]([N+]5(C)CCCCC5)[C@@H](OC(C)=O)[C@@]4(C)CC[C@@H]3[C@@]2(C)C[C@H]1N1CCCCC1`, which Potency [1] is on record?
A: Its Potency is “inactive”.

Q: And the Potency [2]?
A: The Potency was “inactive”.

Q: And the Potency [3]?
A: The Potency was “inactive”.

Q: What about the Potency [4] of the same molecule?
A: Its Potency is “inactive”.

Q: And the Potency [8]?
A: The Potency was “inactive”.

Q: What about the Potency [6] of the same molecule?
A: The Potency was “inactive”.

Q: And the Potency [9]?
A: The Potency was “inactive”.

Q: For `C=C1[C@H](n2cnc3c(=O)[nH]c(N)nc32)C[C@H](O)[C@H]1CO`, which Potency [1] is on record?
A: The Potency was 18.7 µM (active).

Q: What about the Potency [2] of the same molecule?
A: The Potency was 4.18 µM (active).

Q: And the Potency [3]?
A: The Potency was 2.64 µM (active).

Q: What about the Potency [4] of the same molecule?
A: Its Potency is 1.18 µM (active).

Q: What about the Potency [5] of the same molecule?
A: Its Potency is 2.96 µM (active).

Q: What about the Potency [8] of the same molecule?
A: The Potency was 187 nM (active).

Q: What about the Potency [6] of the same molecule?
A: Its Potency is 526 nM (active).

Q: What about the Potency [9] of the same molecule?
A: The Potency was 46.9 nM (active).

Q: Which Potency [1] does the source give for `CCC[C@@H](NC(=O)[C@@H]1[C@H]2CCC[C@@H]2CN1C(=O)[C@@H](NC(=O)[C@@H](NC(=O)c1cnccn1)C1CCCCC1)C(C)(C)C)C(=O)C(=O)NC1CC1` here?
A: Its Potency is “inactive”.

Q: What about the Potency [2] of the same molecule?
A: Its Potency is “inactive”.

Q: What about the Potency [3] of the same molecule?
A: Its Potency is “inactive”.

Q: And the Potency [4]?
A: Its Potency is “inactive”.

Q: And the Potency [5]?
A: The Potency was “inactive”.

Q: And the Potency [8]?
A: Its Potency is “inactive”.

Q: What about the Potency [6] of the same molecule?
A: The Potency was “inactive”.

Q: What about the Potency [9] of the same molecule?
A: The Potency was “inactive”.

Q: Which results are given for `O=c1c(-c2ccc(O)cc2)coc2cc(O)ccc12`?
A: Potency [1]: inactive; Potency [2]: inactive; Potency [3]: inactive; Potency [4]: inactive; Potency [5]: inactive; Potency [8]: inactive; Potency [6]: inactive; activity (max response) [10]: -14.3%

Q: For `COc1cc2c(cc1OC)CN(CCc1ccc(NC(=O)c3cccc4c(=O)c5cccc(OC)c5[nH]c34)cc1)CC2`, which Potency [1] is on record?
A: The Potency was 4.69 µM (active).

Q: What about the Potency [2] of the same molecule?
A: The Potency was 1.32 µM (active).

Q: And the Potency [3]?
A: The Potency was 1.18 µM (active).

Q: And the Potency [4]?
A: Its Potency is 2.96 µM (active).

Q: What about the Potency [8] of the same molecule?
A: Its Potency is 4180 nM (active).

Q: And the Potency [6]?
A: Its Potency is 1050 nM (active).

Q: And the Potency [9]?
A: The Potency was 935 nM (active).

Q: What about the activity (max response) [10] of the same molecule?
A: The activity (max response) was -3.54%.

Q: With `Cn1cc(-c2ccc3nnc(C(F)(F)c4ccc5ncccc5c4)n3n2)cn1` as the molecule, how does the Potency [1] read?
A: The Potency was “inactive”.

Q: And the Potency [2]?
A: Its Potency is “inactive”.

Q: And the Potency [3]?
A: The Potency was “inactive”.

Q: What about the Potency [4] of the same molecule?
A: Its Potency is “inactive”.

Q: And the Potency [5]?
A: Its Potency is “inactive”.

Q: What about the Potency [6] of the same molecule?
A: Its Potency is “inactive”.

Q: And the activity (max response) [10]?
A: The activity (max response) was 3.57%.

Q: And the Potency [7]?
A: Its Potency is “inactive”.

Q: Which Potency [1] does the source give for `COc1cccc(N(C)C(=S)Oc2ccc3c(c2)CCCC3)n1` here?
A: The Potency was “inactive”.

Q: What about the Potency [2] of the same molecule?
A: Its Potency is “inactive”.

Q: And the Potency [3]?
A: The Potency was “inactive”.

Q: What about the Potency [4] of the same molecule?
A: The Potency was “inactive”.

Q: What about the Potency [5] of the same molecule?
A: Its Potency is “inactive”.

Q: What about the Potency [8] of the same molecule?
A: The Potency was “inactive”.

Q: What about the Potency [6] of the same molecule?
A: The Potency was “inactive”.

Q: What about the Potency [9] of the same molecule?
A: The Potency was “inactive”.

Q: What does the source list for `CC(C)(C)[N+]([O-])=Cc1ccc(S(=O)(=O)O)cc1S(=O)(=O)O`?
A: Potency [1]: inactive; Potency [2]: inactive; Potency [3]: inactive; Potency [4]: inactive; Potency [5]: inactive; Potency [8]: inactive; Potency [6]: inactive; Potency [9]: inactive
